Assay outcomes from PubChem.
Sampled rows, rich in hits. Any-hit rate of the full collection: about 4.9%.
CSC inhib: cancer stem cell inhibition; cancer stem cell-like cells viability, luminescence; inhibition, % at 7.5 µM; 300,000 tested, 1.1% active; in the data active means inhibition above about 75%; tested in HMLE shEcad cells
Mdm2-MdmX inh: human Mdm2/MdmX binding inhibition | O15151+Q00987 | SaOS-2 split-luciferase Mdm2/MdmX complementation, luminescence | inhibition, % at 8 µM | 330,000 tested, 3% active | AID 485346;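 active means inhibition of at least 50% at 8 µM in the primary screen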
PP1 inh: counter-screen for PP5 inhibitors: inhibitors of human PP1-alpha; AID 2235; purified PP1alpha, OMFP fluorescence; 320,000 tested, 0.9% active; inhibition, % at 6.7 µM; P62136;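 active means inhibition above the mean inhibition of all tested compounds plus 3 SD, computed separately for each screening campaign, cut at about 15% in these data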
Target sequence (P62136 whole entry, looked up): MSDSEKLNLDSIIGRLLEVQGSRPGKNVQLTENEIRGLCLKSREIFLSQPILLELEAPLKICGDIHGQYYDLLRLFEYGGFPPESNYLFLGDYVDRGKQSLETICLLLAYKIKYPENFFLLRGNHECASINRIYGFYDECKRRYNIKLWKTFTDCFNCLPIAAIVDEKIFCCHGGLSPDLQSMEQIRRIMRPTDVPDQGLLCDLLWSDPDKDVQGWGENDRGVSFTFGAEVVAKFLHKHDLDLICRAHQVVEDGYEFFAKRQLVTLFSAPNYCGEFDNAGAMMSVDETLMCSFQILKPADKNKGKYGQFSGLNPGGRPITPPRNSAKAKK
Calb FLC: C. albicans growth modulation with fluconazole | C. albicans CaCi-2 (fluconazole-resistant clinical isolate) + fluconazole, Alamar Blue growth, 48 h | growth inhibition, % (test concentration not listed) | 300,000 tested, 0.57% active;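 active means growth inhibition above about 58% in most replicates, limit read from the data, passing the limit was not always enough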;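 further: all wells also contain fluconazole at 8 µg/ml as a sub-toxic cotreatment; 0% = median of DMSO wells and 100% = median of geldanamycin control wells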
Beta apoptosis: blocks beta cell apoptosis | INS-1E cytokine-induced death, ATP luminescence, 48 h; percent of positive-control rescue, neutral wells zero | protection from apoptosis, % (test concentration not listed) | 300,000 tested, 0.8% active;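 active means Every replicate reaches about 75%, or at least half do and their mean reaches it too, limit read from the data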;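 further: 0% = cytokine-treated negative control wells and 100% = positive control rescue; higher means more ATP so stronger rescue from cytokine killing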
PP5 primary: PP5 (human) phosphatase inhibition | inhibition, % at 6.7 µM | P53041 | 320,000 tested, 0.18% active | purified PP5c, OMFP substrate fluorescence | AID 1987;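 active means inhibition above the campaign's mean inhibition across all tested compounds plus 3 SD, cut at about 9.5% in these data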;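 further: 0% = DMSO only and 100% = 100 µM cantharidin control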
Mdm2 MdmX conf: human Mdm2/MdmX binding inhibition, confirmed; luminescent assay; 10,000 tested, 55% active; shares compounds with Mdm2-MdmX inh; inhibition, % at 8 µM; AID 489028; in the data active means inhibition above about 40%
FLuc counter: full-length luciferase inhibition in Mdm2/MdmX counter-screen. SaOS-2 full-length luciferase counterscreen, luminescence. shares compounds with Mdm2-MdmX inh. inhibition, % at 8 µM. 6,200 tested, 77% active;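 active means mean inhibition at 8 µM reaching about 37%, which flags the compound as non-specific, limit read from the data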;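 further: p53-null SaOS-2 cells with luciferase driven by a doxycycline-inducible promoter; compound on cells about two nights before reading with doxycycline added after day one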
Numbers without * were called inactive; ? = inconclusive; · = not tested or not shown.

SMILES | CSC inhib | Mdm2-MdmX inh | PP1 inh | Calb FLC | Beta apoptosis | PP5 primary | Mdm2 MdmX conf | FLuc counter
O=C1C=C(c2ccc3ccccc3c2)C[C@@H](c2ccc(F)cc2)C1 | 30 | 52* | -4 | · | 3 | 2 | -6 | ·
O=c1cc(CN2CCN(c3ccccc3)CC2)c2cc(O)c(-c3ccccc3)cc2o1 | -2 | 73* | -1 | -29 | 17 | 0 | 10 | ·
NC(N)=N/N=C/c1ccc(OCc2ccccc2Cl)cc1 | 105* | 98* | 17* | -4 | 8 | 4 | 67* | 32
CN(C#N)c1nc(Cl)nc(Nc2cccc(Cl)c2)n1 | -14 | 11 | 0 | -4 | -11 | -2 | · | ·
O=C(CCC1COc2ccccc2O1)Nc1ccc(Cl)cn1 (stereo not drawn) | 61 | 67* | 2 | · | -8 | 1 | 45* | 84*
CN(Cc1ccc(Cl)cc1)C(=O)COC(=O)CSc1ccc([N+](=O)[O-])cc1 | · | 25 | 1 | · | -3 | 6 | · | ·
COc1ccc(CCN(C)C2CCCN(C(=O)Cn3cnnn3)C2)cc1OC (stereo not drawn) | 12 | 1 | -3 | -6 | 3 | 4 | · | ·
O=C(NC1CCNCC1)C1CC1 | -8 | 8 | -8 | -2 | 0 | -3 | · | ·
CCCOc1ccccc1C1CC(=O)NC2=C1C(=O)CCC2 (stereo not drawn) | 52 | 58* | -3 | 8 | 5 | 1 | 56* | 48*
COc1ccc(-n2c(C)c([N+](=O)[O-])c3ccc(O)c(CN(C)C)c32)cc1 | -6 | 79* | -2 | 10 | -10 | -1 | 90* | 53*
CN(Cc1ccccc1)S(=O)(=O)c1ccc(NC(=S)NC(=O)C2CCCC2)cc1 | 66 | 56* | 6 | ? | 7 | 4 | 58* | 61*
CC(CCc1ccccc1)NC(=O)COC(=O)c1ccc(S(C)(=O)=O)c([N+](=O)[O-])c1 (stereo not drawn) | 23 | 81* | 0 | -24 | -46 | 1 | 83* | 55*
Cc1ccc(N/C(N)=N/c2nc(C)cc(N3CCCCC3)n2)c(C)c1 | 7 | 78* | 2 | 14 | 111* | 1 | 40* | 67*
O=S(=O)(c1ccc(NC(=S)N/N=C/c2ccc(Oc3ccccc3)cc2)cc1)N1CCOCC1 | -2 | 64* | 2 | 7 | 5 | 1 | 38 | 85*
Oc1ccc2ccccc2c1/C=N/c1nccs1 | -9 | 4 | -2 | ? | -15 | 2 | · | ·
COc1cc(CNCCCN2CCOCC2)cc(Br)c1OCc1ccc(Cl)cc1 | -9 | 69* | 5 | 1 | 19 | -1 | 45* | 59*
O=C(NC(=S)Nc1nc2c(s1)CSc1ccccc1-2)c1ccccc1 | -6 | 68* | 0 | 43 | 17 | -1 | 8 | ·
Cn1c(C(=O)NCC2CCCO2)cc2c(=O)n(C)c3ccccc3c21 (stereo not drawn) | 4 | 0 | -5 | 3 | 1 | 2 | · | ·
Brc1ccc([C@H]2CN3CCSC3=N2)cc1 | -11 | -34 | -2 | · | 4 | 0 | · | ·
Nc1c(Cl)ncnc1NCC(O)CO (stereo not drawn) | -3 | 18 | -8 | 11 | 1 | 2 | · | ·
O=C(c1ccccc1F)N1CCN(c2ccc([N+](=O)[O-])c(NCc3cccnc3)c2)CC1 | 13 | 23 | 1 | -2 | 15 | -2 | · | ·
Cc1ccc(/C=C2/Sc3ccc(C(=O)N4CCN(c5ccccn5)CC4)cc3NC2=O)cc1 | 12 | 12 | 4 | -3 | -7 | 3 | · | ·
CCC(=O)N1CC2(CC(c3cccc(NC(=O)CC(c4ccccc4)c4ccccc4)c3)=NO2)C[C@H]1C(N)=O (stereo partly drawn) | -3 | -2 | -1 | -1 | 1 | 2 | · | ·
O=C(Nc1ccccc1)c1ccccc1NS(=O)(=O)c1ccc(Cl)s1 | 43 | 85* | 4 | -2 | 52 | 5 | 62* | 28
Cc1ccc(Cl)cc1N1CCN(C(=O)c2cc3c(=O)n(C)c4ccccc4c3n2C)CC1 | 18 | 98* | -6 | -8 | -2 | 2 | 86* | 67*
O=C(c1cc(Cl)ccc1O)N1CCN(S(=O)(=O)Cc2ccccc2)CC1 | -9 | -6 | · | · | -5 | · | · | ·
CCc1ccc(NC(=O)c2c(C(=O)Nc3ccccc3)sc3nc(C)cc(=O)n23)cc1 | · | 1 | 8 | -1 | 12 | -1 | · | ·
Cc1cc(C)c2sc(N(CCCN(C)C)C(=O)c3ccc(S(=O)(=O)N(C)C4CCCCC4)cc3)nc2c1 | -3 | 97* | 8 | -4 | · | 1 | 48* | 79*
CCC[C@@H]1C[C@@]1(CCC)[C@@H](NP(=O)(c1ccccc1)c1ccccc1)c1ccc(C(=O)OC)cc1 | -11 | 75* | 10 | 17 | · | 5 | 39 | 73*
